Source: PMC5540273 (PLoS ONE, 2017)

tested on: ACVR1; settings: concentration: 1 μM, replicates: in singlicate; n = 1
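Also: KINOMEscan kinase panel screen.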

SMILES	%Inh [%]
Cc1ccc(C(=O)N2CC[C@@H](O)C2)cc1-n1c(C)cc(OCc2ccc(F)cc2F)c(Br)c1=O	0
c1ccc(Oc2ccc(Nc3ccnc4cc(-c5ccc(CNCCN6CCOCC6)o5)ccc34)cc2)nc1 [GW567145]	8
CC(C)c1nc(-c2cccc(NS(=O)(=O)c3c(F)cccc3F)c2F)c(-c2ccnc(Nc3ccc(N4CCOCC4)nc3)n2)s1 [GSK2008607]	43
c1ccc(-c2cnc3nccnn23)cc1 [AH20685]	17
CCn1c(-c2nonc2N)nc2c(C#CC(C)(C)O)nc(OC[C@H](N)c3ccccc3)cc21 [GSK943949]	0
CSc1cccc2c(-c3ccncn3)c(-c3ccc(F)cc3)nn12 [GW514786]	0
FC(F)(F)c1ccc(/C=C/c2cncnc2Nc2ccc3[nH]c(Cc4ccccc4)nc3c2)cc1 [GW709199]	0
C[C@@H](Oc1cc(-n2cnc3cc(-c4ccnc(NCCS(C)(=O)=O)c4)ccc32)sc1C(N)=O)c1ccccc1Cl [GSK907232]	10
O=C(Nc1n[nH]c2cc(-c3ccoc3)ccc12)C1CC1 [SB-738481]	30
CC(C)(C)c1ccc2nccc(Nc3cccc(O)c3)c2c1 [GW856795]	8
Cl.Cl.NCC(NC(=O)c1cc(-c2ccccc2)c(-c2ccnc3[nH]ccc23)s1)c1ccccc1 (stereo not drawn) [GSK1321561]	10
CCc1ccc(-c2ccc3c(c2)-c2c(cnn2C)S(=O)(=O)N3C)cc1	0
